# Assay results: paper PMC11062922 (Nature Chemical Biology, 2023)
# Read-outs that look alike come from different tables or passages of the source.
# Assays:
# Design in all cases: species or system human, MV4-11 + K-562 + COLO205 + SK-N-BE2 + OVCAR-8
# COX5A = conditions: read-out: apparent Kd; compound concentrations: 100 nM and 1000 nM (sheet 'Samples'), CATDS: 4.9189359622159999E-2; n = 1
# DCTPP1 = conditions: read-out: apparent Kd; compound concentrations: 100 nM and 1000 nM (sheet 'Samples'), CATDS: 4.6014352292288702E-2; n = 1
# DJA1 = test system: T1, DJA1; conditions: read-out: apparent Kd; compound concentrations: 100 nM and 1000 nM (sheet 'Samples'), CATDS: 4.4193252056285201E-2; n = 1
# T1 construct: gene DNAJA1
# GSK3A = conditions: read-out: apparent Kd; compound concentrations: 100 nM and 1000 nM (sheet 'Samples'), CATDS: 0.122036106459496; n = 1
# GSK3B = conditions: read-out: apparent Kd; compound concentrations: 100 nM and 1000 nM (sheet 'Samples'), CATDS: 7.9816759037496299E-2; n = 1
# ICK = conditions: read-out: apparent Kd; compound concentrations: 100 nM and 1000 nM (sheet 'Samples'), CATDS: 5.6669342720563003E-2; n = 1
# IRAK4 = conditions: read-out: apparent Kd; compound concentrations: 100 nM and 1000 nM (sheet 'Samples'), CATDS: 4.1120656288718103E-2; n = 1
# NQO2 = conditions: read-out: apparent Kd; compound concentrations: 100 nM and 1000 nM (sheet 'Samples'), CATDS: 4.4133222473916003E-2; n = 1
# PDXK = conditions: read-out: apparent Kd; compound concentrations: 100 nM and 1000 nM (sheet 'Samples'), CATDS: 4.47093082107951E-2; n = 1
# PKM = conditions: read-out: apparent Kd; compound concentrations: 100 nM and 1000 nM (sheet 'Samples'), CATDS: 4.24178727539107E-2; n = 1
# PRKCA = conditions: read-out: apparent Kd; compound concentrations: 100 nM and 1000 nM (sheet 'Samples'), CATDS: 0.16671093509257301; n = 1
# PRKCB = conditions: read-out: apparent Kd; compound concentrations: 100 nM and 1000 nM (sheet 'Samples'), CATDS: 0.103401892254312; n = 1
# PRKCD = conditions: read-out: apparent Kd; compound concentrations: 100 nM and 1000 nM (sheet 'Samples'), CATDS: 0.14677324190073199; n = 1
# PRKCQ = conditions: read-out: apparent Kd; compound concentrations: 100 nM and 1000 nM (sheet 'Samples'), CATDS: 5.3878720766830299E-2; n = 1
# RPS6KA3 = conditions: read-out: apparent Kd; compound concentrations: 100 nM and 1000 nM (sheet 'Samples'), CATDS: 4.20026996356445E-2; n = 1
# RPS6KA6 = conditions: read-out: apparent Kd; compound concentrations: 100 nM and 1000 nM (sheet 'Samples'), CATDS: 0.184421750918566; n = 1
# RPS6KB1 = conditions: read-out: apparent Kd, compound concentrations: 100 nM and 1000 nM (sheet 'Samples'), n = 1
# CSNK1D = conditions: read-out: apparent Kd, n = 1
# CSNK1E = conditions: read-out: apparent Kd, n = 1
# DYRK1A = conditions: read-out: apparent Kd; compound concentrations: 100 nM and 1000 nM (sheet 'Samples'), CATDS: 0.124378507371426; n = 1
# LATS1 = conditions: read-out: apparent Kd; compound concentrations: 100 nM and 1000 nM (sheet 'Samples'), CATDS: 0.13446121771830499; n = 1
# NNT = conditions: read-out: apparent Kd; compound concentrations: 100 nM and 1000 nM (sheet 'Samples'), CATDS: 0.14488734368084999; n = 1
# PKN2 = conditions: read-out: apparent Kd; compound concentrations: 100 nM and 1000 nM (sheet 'Samples'), CATDS: 0.15546286258013101; n = 1
# MAPK14 = conditions: read-out: apparent Kd, n = 1
# MAPKAPK2 = conditions: read-out: apparent Kd, n = 1
# CLK1 = conditions: read-out: apparent Kd; compound concentrations: 100 nM and 1000 nM (sheet 'Samples'), CATDS: 0.27992821641946602; n = 1
# CLK4 = conditions: read-out: apparent Kd; compound concentrations: 100 nM and 1000 nM (sheet 'Samples'), CATDS: 0.21204627821104199; n = 1
# FER = conditions: read-out: apparent Kd; compound concentrations: 100 nM and 1000 nM (sheet 'Samples'), CATDS: 0.14947425083021301; n = 1
# IGF1R = conditions: read-out: apparent Kd; compound concentrations: 100 nM and 1000 nM (sheet 'Samples'), CATDS: 0.12946189122978499; n = 1
# INSR = conditions: read-out: apparent Kd; compound concentrations: 100 nM and 1000 nM (sheet 'Samples'), CATDS: 0.154401741124819; n = 1
# PLK1 = conditions: read-out: apparent Kd; compound concentrations: 100 nM and 1000 nM (sheet 'Samples'), CATDS: 0.14661258796571799; n = 1
# [1] = compound concentrations:100 nM and 1000 nM (sheet 'Samples')
smiles,measurement,setting,value
CNCCCn1cc(C2=C(c3cn(C)c4ccccc34)C(=O)NC2=O)c2ccccc21.Cl [RO0318044-001],potency estimated from few doses,COX5A,925 nM
same,potency estimated from few doses,DCTPP1,1150 nM
same,potency estimated from few doses,DJA1,1330 nM
same,potency estimated from few doses,GSK3A,114 nM
same,potency estimated from few doses,GSK3B,263 nM
same,potency estimated from few doses,ICK,610 nM
same,potency estimated from few doses,IRAK4,1750 nM
same,potency estimated from few doses,NQO2,1330 nM
same,potency estimated from few doses,PDXK,1270 nM
same,potency estimated from few doses,PKM,1550 nM
same,potency estimated from few doses,PRKCA,67.8 nM
same,potency estimated from few doses,PRKCB,154 nM
same,potency estimated from few doses,PRKCD,83 nM
same,potency estimated from few doses,PRKCQ,703 nM
same,potency estimated from few doses,RPS6KA3,1610 nM
same,potency estimated from few doses,RPS6KA6,58.2 nM
same,potency estimated from few doses,RPS6KB1; CATDS: 4.3958496024185799E-2,1350 nM
CCc1nccc2c1nc(-c1nonc1N)n2CC [SB-751148],potency estimated from few doses,"CSNK1D; compound concentrations: 100 nM and 1000 nM (sheet 'Samples'), CATDS: 0.159181013373493",1090 nM
same,potency estimated from few doses,"CSNK1E; compound concentrations: 100 nM and 1000 nM (sheet 'Samples'), CATDS: 0.120883925571631",1960 nM
same,potency estimated from few doses,DYRK1A,1830 nM
same,potency estimated from few doses,LATS1,1530 nM
same,potency estimated from few doses,NNT,1310 nM
same,potency estimated from few doses,PKN2,1140 nM
same,potency estimated from few doses,RPS6KB1; CATDS: 0.17749177686381501,902 nM
Fc1ccc(-c2ncn(C3CCNCC3)c2-c2ccnc(Oc3ccc(F)c(F)c3)n2)cc1 [SB-253228],potency estimated from few doses,CSNK1D; [1],505 nM
same,potency estimated from few doses,CSNK1E; [1],1260 nM
same,potency estimated from few doses,MAPK14; [1],395 nM
same,potency estimated from few doses,MAPKAPK2; [1],125 nM
Fc1ccc(-c2ncn(C3CCNCC3)c2-c2ccnc(Oc3ccc(-c4ccccc4)cc3)n2)cc1 [SB-245391],potency estimated from few doses,CSNK1D; [1],486 nM
same,potency estimated from few doses,CSNK1E; [1],1840 nM
same,potency estimated from few doses,MAPK14; [1],424 nM
same,potency estimated from few doses,MAPKAPK2; [1],116 nM
CCc1cccc(NC(=O)Nc2ccc(Oc3ccc4nc(NC(=O)OC)[nH]c4c3)cc2)c1 [GW673715X],potency estimated from few doses,"CSNK1D; compound concentrations: 100 nM and 1000 nM (sheet 'Samples'), CATDS: 0.27728092810056698",739 nM
same,potency estimated from few doses,"CSNK1E; compound concentrations: 100 nM and 1000 nM (sheet 'Samples'), CATDS: 0.214439081495093",1270 nM
same,potency estimated from few doses,"MAPK14; compound concentrations: 100 nM and 1000 nM (sheet 'Samples'), CATDS: 0.234253056752116",1030 nM
same,potency estimated from few doses,"MAPKAPK2; compound concentrations: 100 nM and 1000 nM (sheet 'Samples'), CATDS: 0.28890607877709801",685 nM
CNC(=O)c1ncccc1Nc1nc(Nc2cc3c(cc2OC)CCCN3C(=O)CN(C)C)nc2[nH]ccc12 [GSK2220400A],potency estimated from few doses,CLK1,321 nM
same,potency estimated from few doses,CLK4,504 nM
same,potency estimated from few doses,FER,1020 nM
same,potency estimated from few doses,IGF1R,1500 nM
same,potency estimated from few doses,INSR,949 nM
same,potency estimated from few doses,PLK1,1070 nM
